Screens: PubChem BioAssay, National Center for Advancing Translational Sciences (NCATS)
HT1080-NT tox = kills 2HG-producing HT-1080-NT fibrosarcoma cells | HT-1080-NT fibrosarcoma viability, CellTiter-Glo ATP luminescence, 48 h | actives 1.6% (n = 360,000) | Potency, µM (top dose mostly 46.1 µM), for the others: at the top dose activity, negative = less viability, hits mostly cytotoxic;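 also: NT is the 2HG producing partner of a matched IDH1 knockdown line; potency is read from the fitted curve at half-maximal effect; 0% = DMSO-treated cells and -100% = media-only wells without cells; nearly all actives have a fitted effect of over 55% in size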
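HT-1080-NT; 750 cells/well; 5% FBS RPMI; 48 h compound, 37 degrees C; CellTiter-Glo luminescence; curve fitting and curve-class assignment.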
TDP1 cell CPT = growth inhibition of DT40 Tdp1-/-;hTDP1 cells with camptothecin (screen for TDP1 inhibitors); chicken DT40 Tdp1-/-;hTDP1 cells + 20 nM CPT, ATP luminescence, 48 h; Potency, µM (series often up to 46.2 µM), for inactives: top-dose activity change, negative = growth inhibition, actives largely listed as inhibitors; actives 12% (n = 420,000); AID 686979; also: potency is read from the fitted curve at half-maximal effect; nearly all actives have a fitted effect of over 55% in size
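Chicken DT40 Tdp1-/- cells stably complemented with human TDP1 were seeded at 400 cells/well in medium containing 20 nM camptothecin, exposed to pin-transferred compounds, and grown at 37 °C for at least 48 hr. Viability was read as ATP luminescence.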
IL-1B inflam inh = inhibitors of inflammasome signaling (IL-1 beta secretion); THP-1 LPS/ATP IL-1B secretion, AlphaLISA, 16 h; active compounds read low; activity change, % at 57.5 µM; actives 4.7% (n = 360,000); in the data active = activity change below about -50%; inconclusive = mostly about -30% to -49%
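Secreted IL-1B measured by AlphaLISA bead assay after 16 h compound exposure of THP-1 cells; compounds (final up to 57.5 uM) added 1 h before LPS (250 ng/mL) and ATP (1.25 mM) stimulation; lower signal means less secretion.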
HT1080 IDH1KD tx = kills HT-1080 cells with IDH1 knockdown. HT-1080 IDH1 knockdown viability, ATP luminescence, 48 h. Potency, µM (series often up to 46.1 µM), for the others: top-dose activity, negative = toxicity, hits mostly cytotoxic. actives 2% (n = 360,000). AID 686971;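 also: potency is read from the fitted curve at half-maximal effect; 0% = DMSO wells and -100% = cell-free medium wells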
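Knockdown cells (IDH1KD HT-1080) received compounds 2 h after plating at 750 cells/well and were kept 48 h at 37 °C in 5% FBS RPMI. A CellTiter-Glo luminescence read gave % activity for curve fitting.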
TDP1 cell noCPT = qHTS for Inhibitors of human tyrosyl-DNA phosphodiesterase 1 (TDP1): qHTS in cells in absence of CPT; DT40 Tdp1-/- hTDP1 cells, no CPT, ATP luminescence, 48 h; Potency, µM (top dose mostly 46.2 µM), for inactives: at the highest dose activity change, negative = growth inhibition, usual class: inhibitors; actives 15% (n = 420,000); AID 686978, 2013; also: potency is read from the fitted curve at half-maximal effect; nearly all actives have a fitted effect of over 55% in size
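A cellular qHTS used chicken DT40 cells lacking endogenous Tdp1 but carrying stably transfected human TDP1. Compounds were applied without camptothecin, and cell growth kinetics were judged by ATP-dependent luminescence after ≥48 hr.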
Active calls of the source: *; i = inactive; ? = inconclusive; · = no result shown. A selection: hits, their analogues and other compounds. The true share with any hit is near 19%. Unless noted, calls follow the shape of the dose curve; as a rule, active = well fitted curve in the direction sought with a large enough effect; inconclusive = small, poorly fitted or top-dose-only effect, or another doubt; inactive = no such curve, though single readings can be large; an effect the other way counts as inactive or inconclusive. Unless noted, % is scaled to controls: 0 for no effect and ±100 for the full control effect.

SMILES	HT1080-NT tox	TDP1 cell CPT	IL-1B inflam inh	HT1080 IDH1KD tx	TDP1 cell noCPT
COc1ccc2ccccc2c1CNCc1ccc(C)cc1	?	?	-91.7*	?	?
COc1cc(/C=N/NC(=O)Cn2nnc3ccccc32)ccc1O	0.7%	-13.1%	13.2	0.3%	?
CCCCC(=O)NC(c1ccc(N(C)C)cc1)c1ccc2cccnc2c1O (stereo unspecified)	?	1.03µM*	116.4	?	0.731µM*
COC(=O)CN(C#N)c1nc(NC(C)C)nc(OC)n1	-1.4%	1.4%	-0.3	-9.2%	-13.0%
Cc1ccc(S(=O)(=O)NCC23C=CC(O2)C2C(=O)N(c4ccccc4)C(=O)C23)cc1 (stereo unspecified)	6.8%	?	0.4	7.5%	?
CC(=O)c1cccc(CN2CCC(C(=O)Nc3ccc(Oc4cccnc4)cc3)CC2)c1	-9.7%	?	i	?	23.1µM*
CC1(C(=O)NCc2ccccc2Br)CCN1C(=O)CCc1ccc(Cl)cc1Cl (stereo unspecified)	?	?	?	?	-65.0%
CC1(C)Cc2c(sc(NC(=O)COc3ccc(Cl)cc3)c2C#N)C(C)(C)N1	?	?	-70.1*	?	?
COC(=O)Nc1ccc2c(c1)N(C(=O)CCCl)c1ccccc1S2	-15.0%	-9.3%	-96.4*	?	-29.9%
NC(=O)CSc1ccc2nnc(-c3ccncc3)n2n1	·	10.4%	·	·	-16.6%
CSc1cccc(Nc2cc(C(=O)NCCCN(Cc3ccccc3)C(C)C)c3ccccc3n2)c1	·	5.8µM*	·	·	4.61µM*
COc1ccc(-c2nnc(SCC(=O)OC3CCCCC3)o2)cc1OC	1.8%	-8.9%	12.8	-0.9%	-2.1%
COCCNC(=O)c1ccc(C)c(NC(=O)C2=C(C)OCCS2)c1	?	9.8%	5.9	17.6%	-2.8%
Cc1ccc(C(=O)c2cn(Cc3c(F)cccc3Cl)c3nc(C)ccc3c2=O)cc1	·	-8.1%	·	·	?
COc1cccc(NC(=O)CN(C)C(=O)/C=C/c2cn(-c3ccccc3)nc2-c2ccc(OC)c(OC)c2)c1	-8.7%	?	-23.6	-6.5%	18.4µM*
CCn1c(/C(C#N)=N/O)nc2ccccc21	6.4%	5.7%	24.0	7.4%	3.0%
CNC(=O)C1CCCN(c2nnc(C)c3c(C)n(-c4ccccc4)nc23)C1 (stereo unspecified)	·	-5.7%	·	·	-15.7%
CCn1c(=O)c2sccc2n2c(CCCC(=O)NCc3cccnc3)nnc12	6.8%	19.9%	-13.6	6.6%	0.5%
O=c1cc(N2CCN(c3ccccc3)CC2)[nH]c(=O)n1Cc1ccc(F)cc1	-6.3%	-24.9%	-4.5	-8.0%	-28.2%
O=C(Nc1c2c(nn1-c1ccc(Cl)cc1)CS(=O)(=O)C2)c1cccc(Cl)c1	·	16.4µM*	·	·	20.6µM*
Cc1ccc(-c2nc3ccc(Br)cn3c2Cc2ccccc2)cc1	-29.0%	14.6µM*	0.0	?	?
Cc1ccc(Oc2c(C=O)c3ccccc3n2C)cc1	-19.2%	3.26µM*	-17.7	-14.6%	?
COc1cc2[nH]c(C(=O)N3CCc4ccccc4C3)cc2c(OC)c1OC	-29.4%	?	·	?	14.6µM*
CCOc1ccc(NC(=O)CN(C)C(=O)c2cc(-c3ccc(OC)cc3)nc3ccccc23)cc1OCC	-4.4%	?	-3.8	-21.4%	14.6µM*
CCOc1cc(/C=N/NC(=O)c2nn(C)cc2Br)ccc1OCc1ccccc1Cl	-18.0%	20.6µM*	-15.8	-12.9%	16.4µM*
SMILES	HT1080-NT tox	TDP1 cell CPT	IL-1B inflam inh	HT1080 IDH1KD tx	TDP1 cell noCPT
CC(C)(O)C#Cc1ccc(CN2CCC(n3nccc3NC(=O)C3CC3)CC2)cc1	11.0%	-2.3%	-7.3	10.8%	9.8%
COc1ccc(C(=O)C2CCCN(C(=O)c3csc(SC)n3)C2)cc1F (stereo unspecified)	8.2%	?	3.2	13.2%	?
Cc1cccc(NC(=S)NCC(c2cccnc2)N(C)C)c1 (stereo unspecified)	21.9%	7.1%	35.7	26.8%	5.4%
CCc1ccc(C(O)c2ncc(-c3cccc4ccccc34)[nH]2)cc1 (stereo unspecified)	?	?	-14.3	?	16.4µM*
CN(CC(=O)Nc1ccc(F)cc1)C(=O)CN1C(=O)NC(CCc2ccccc2)C1=O (stereo unspecified)	-3.6%	11.6µM*	12.0	-13.6%	25.9µM*
COCCNC(=O)C1(C)CCCN(C(=O)c2cc(F)cc(F)c2)C1 (stereo unspecified)	0.0%	3.7%	13.8	18.0%	17.5%
CC1=C(C(=O)N(C(C)C)C(C)C)CC(CC(=O)NC(c2ccccc2)c2ccccc2)C(=O)N1CCCN1CCCC1=O (stereo unspecified)	22.8%	-14.2%	-10.2	5.4%	-19.2%
O=S(=O)(c1cccc2nonc12)N1CCN(c2ccc(F)cc2)CC1	-5.9%	-1.5%	-25.1	0.3%	-4.8%
O=C(Nc1cccc(-n2cnnn2)c1)c1ccc(OC(F)(F)F)cc1	14.4%	-18.7%	-10.6	6.7%	1.0%
Cc1c(-c2ccccc2)nc2c(Cl)cccc2c1C(=O)OCC(=O)c1ccc(F)cc1	·	?	·	·	5.8µM*
O=C(O)CNC(=O)CC1S/C(=N/N=C2\CSC(=O)N2)NC1=O (stereo unspecified)	3.9%	-9.2%	-1.0	2.9%	-0.2%
CS(=O)(=O)c1ccc(NC(=O)c2cccc(S(=O)(=O)N3CCN(Cc4ccccc4)CC3)c2)cc1	-2.7%	?	-12.8	-2.4%	?
O=C1/C(=C/Nc2ccc3c(c2)OCO3)CCc2ccccc21	?	25.9µM*	-2.5	?	?
Oc1ccc(/C=N/N(Cc2ccccc2)c2ccccc2)c(O)c1O	-26.5%	25.9µM*	?	-27.5%	18.4µM*
Cc1nc2ncccn2c1-c1csc(Nc2ccc(O)cc2)n1	-5.7%	?	-27.9	?	5.17µM*
COc1cc(OC)cc(C2=Cc3ccccc3C(CC(=O)c3ccco3)N2c2ccc(-c3ccc(C(N)=O)cc3)cc2)c1 (stereo unspecified)	?	?	-12.9	-11.1%	?
COc1ccc(C2c3[nH]c4ccccc4c3CCN2C(=O)c2cn3ccccc3n2)c(F)c1 (stereo unspecified)	-16.8%	-2.2%	?	?	?
COC(=O)c1ccc2c(=O)n(C3CCCCC3)c(SCC#N)nc2c1	-0.3%	11.6µM*	-8.4	-11.0%	23.1µM*
